From publication PMC5540273 (PLoS ONE, 2017)

Key:
Conditions in all cases: concentration: 1 μM, replicates: in singlicate; n = 1
[1] = test system: ACVR1B
[2] = test system: ACVR1
[3] = test system: ACVR2A
[4] = test system: ACVR2B
[5] = test system: ACVRL1
[6] = test system: T1, ADCK3
T1 construct: gene CABC1

[7] = test system: ADCK4
[8] = test system: AKT1
[9] = test system: AKT2
[10] = test system: AKT3
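Note: KINOMEscan kinase panel screen.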

SMILES | %Inh [1] | %Inh [2] | %Inh [3] | %Inh [4] | %Inh [5] | %Inh [6] | %Inh [7] | %Inh [8] | %Inh [9] | %Inh [10]
Cc1nn2c(=O)cc(N3CCOCC3)nc2n1Cc1cccc(Cl)c1Cl [GSK2342769] | 0% | 12% | 0% | 0% | 42% | 10% | 4% | 0% | 14% | 0%
Nc1nccc2scc(-c3ccc4c(c3)CCN4C(=O)Cc3ccccc3)c12 [GSK2576924] | 0% | 10% | 42% | 0% | 0% | 13% | 0% | 0% | 11% | 0%
Cc1nc(N(C)[C@H]2CN(C(=O)CC#N)CC[C@H]2C)c2cc[nH]c2n1 | 8% | 8% | 15% | 0% | 5% | 0% | 0% | 0% | 1% | 3%
Cc1c(Cn2c(C)nn3c(=O)cc(N4CCO[C@H](C)C4)nc23)cccc1C(F)(F)F [GSK2373690] | 0% | 2% | 3% | 0% | 0% | 22% | 24% | 0% | 6% | 28%
Cc1nnc(-c2ccc(C)c(-c3ccc(C(=O)O)cc3)c2)o1 [GW608005] | 0% | 4% | 0% | 0% | 0% | 0% | 0% | 0% | 6% | 0%
O=C(Nc1ccc2c(c1)OCO2)NC1CCN(c2ccnc(NCc3ccc(F)cc3)n2)CC1 [GSK1379859] | 0% | 0% | 0% | 0% | 0% | 0% | 30% | 0% | 5% | 0%
CN1C(=O)C(Nc2ccccc2)=C(c2ccccc2)C1=O [SB-300079] | 8% | 0% | 0% | 0% | 0% | 0% | 25% | 0% | 0% | 0%
COc1ccc(-c2cc3c(C)nc(N)nc3n([C@H]3CC[C@H](O)CC3)c2=O)cn1 | 0% | 0% | 0% | 0% | 0% | 0% | 0% | 0% | 0% | 0%
Nc1n[nH]c2nnc(-c3ccccc3)c(-c3ccccc3)c12 [GW554060] | 0% | 21% | 0% | 0% | 0% | 27% | 36% | 0% | 16% | 0%
Nc1ncnc2c1ncn2-c1ccc(Cl)cc1 [AH2635] | 0% | 3% | 0% | 16% | 0% | 24% | 33% | 0% | 0% | 0%
COc1ccc(-n2cnc3c(N)ncnc32)cc1 [SKF-97236] | 21% | 7% | 35% | 32% | 10% | 0% | 0% | 0% | 1% | 11%
O=C(Nc1n[nH]c2cc(-c3ccccc3F)ccc12)C1CC1 [SB-733371] | 1% | 32% | 38% | 48% | 0% | 0% | 0% | 0% | 0% | 7%
COc1cccc(C2=C(Nc3cccc(C(=O)O)c3)C(=O)NC2=O)c1 [SB-390770] | 18% | 15% | 17% | 40% | 4% | 0% | 8% | 2% | 0% | 0%
C[C@@H]1CC[C@H](C(=O)NC2CCCCC2)CN1c1cc(-c2ccc3c(N)n[nH]c3c2)nc(N)n1 [GSK2291363] | 0% | 0% | 0% | 0% | 0% | 22% | 49% | 0% | 11% | 0%
COc1cccc(-n2cnc3c(N)ncnc32)c1 [SKF-97416] | 22% | 0% | 3% | 0% | 11% | 0% | 8% | 1% | 0% | 22%
Cc1nnc(-c2ccc3ncn(-c4ccc(S(C)=O)cc4)c3c2)o1 (centres unmarked) | 15% | 0% | 0% | 0% | 9% | 5% | 0% | 0% | 0% | 0%
COc1cc2ncn(-c3cc(OCc4ccncc4)c(C(N)=O)s3)c2cc1OC [GSK336313] | 0% | 9% | 0% | 0% | 0% | 0% | 20% | 0% | 1% | 0%
